# Results taken from paper PMC3218832.
# Tests used:
# Assay in all cases: protein binding microarray; high values mean tight binding
# Conditions in all cases: dsDNA, one strand shown
# [1] = biological target: RELARELA (p65 homodimer) (Homo sapiens, UniProt Q04206 1-307)
# [2] = biological target: p50p50 homodimer (Homo sapiens, UniProt P19838 7-356)
# [3] = biological target: T1, p52p52 homodimer (Homo sapiens, UniProt Q00653 4-332)
# T1 sequence: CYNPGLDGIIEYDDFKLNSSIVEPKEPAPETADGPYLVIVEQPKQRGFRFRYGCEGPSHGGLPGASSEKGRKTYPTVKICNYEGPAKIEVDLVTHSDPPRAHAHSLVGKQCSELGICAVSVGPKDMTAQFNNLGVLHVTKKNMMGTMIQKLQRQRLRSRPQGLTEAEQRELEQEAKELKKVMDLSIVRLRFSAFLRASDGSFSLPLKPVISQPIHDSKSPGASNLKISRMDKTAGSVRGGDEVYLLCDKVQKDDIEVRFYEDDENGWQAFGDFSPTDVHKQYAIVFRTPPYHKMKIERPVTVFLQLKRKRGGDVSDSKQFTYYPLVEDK
# [4] = biological target: RELA (p65) subunit of heterodimer;p50 subunit (Homo sapiens;Homo sapiens, UniProt Q04206;P19838 1-307;7-356)
# Chain of RELA (p65) subunit of heterodimer;p50 subunit (Q04206 1-307, chain 1 of 2): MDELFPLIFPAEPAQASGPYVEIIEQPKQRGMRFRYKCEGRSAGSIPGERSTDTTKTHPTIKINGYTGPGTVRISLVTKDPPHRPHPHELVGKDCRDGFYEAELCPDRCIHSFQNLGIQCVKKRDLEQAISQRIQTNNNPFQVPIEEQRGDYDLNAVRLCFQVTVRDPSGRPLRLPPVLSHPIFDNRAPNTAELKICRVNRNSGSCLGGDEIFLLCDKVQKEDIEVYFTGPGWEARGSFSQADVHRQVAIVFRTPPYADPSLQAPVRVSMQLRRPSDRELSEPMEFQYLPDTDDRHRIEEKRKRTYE
# Chain of RELA (p65) subunit of heterodimer;p50 subunit (P19838 7-356, chain 2 of 2): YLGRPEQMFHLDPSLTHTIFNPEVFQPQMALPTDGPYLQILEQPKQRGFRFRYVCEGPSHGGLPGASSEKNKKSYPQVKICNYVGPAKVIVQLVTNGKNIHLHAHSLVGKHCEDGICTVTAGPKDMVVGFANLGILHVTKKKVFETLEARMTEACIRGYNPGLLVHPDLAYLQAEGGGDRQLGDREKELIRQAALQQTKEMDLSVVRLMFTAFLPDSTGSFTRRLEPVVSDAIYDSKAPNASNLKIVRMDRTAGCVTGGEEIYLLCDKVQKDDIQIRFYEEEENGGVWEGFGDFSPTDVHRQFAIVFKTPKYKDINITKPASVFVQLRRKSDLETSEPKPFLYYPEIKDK
# [5] = biological target: RELA (p65) subunit of heterodimer;p52 subunit (Homo sapiens;Homo sapiens, UniProt Q04206;Q00653 1-307;4-332)
# [6] = biological target: RELB subunit;p50 subunit (Homo sapiens;Homo sapiens, UniProt Q01201;P19838 120-401;7-356)
# [7] = biological target: T2, RELB subunit;p52 subunit (Homo sapiens;Homo sapiens, UniProt Q01201;Q00653 120-401;4-332)
# T2 sequence 1: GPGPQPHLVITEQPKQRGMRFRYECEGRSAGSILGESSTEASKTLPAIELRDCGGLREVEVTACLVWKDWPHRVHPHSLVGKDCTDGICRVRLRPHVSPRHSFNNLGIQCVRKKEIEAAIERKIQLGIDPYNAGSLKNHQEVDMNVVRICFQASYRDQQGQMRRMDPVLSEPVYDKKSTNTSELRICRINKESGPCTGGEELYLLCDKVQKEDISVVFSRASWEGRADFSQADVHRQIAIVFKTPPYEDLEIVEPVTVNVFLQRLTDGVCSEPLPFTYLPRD
# T2 sequence 2: T1 sequence
# [8] = biological target: C-Rel subunit;p50 subunit (Homo sapiens;Homo sapiens, UniProt Q04864;P19838 1-285;7-356)
# [9] = biological target: T3, C-Rel subunit;p52 subunit (Homo sapiens;Homo sapiens, UniProt Q04864;Q00653 1-285;4-332)
# T3 sequence 1: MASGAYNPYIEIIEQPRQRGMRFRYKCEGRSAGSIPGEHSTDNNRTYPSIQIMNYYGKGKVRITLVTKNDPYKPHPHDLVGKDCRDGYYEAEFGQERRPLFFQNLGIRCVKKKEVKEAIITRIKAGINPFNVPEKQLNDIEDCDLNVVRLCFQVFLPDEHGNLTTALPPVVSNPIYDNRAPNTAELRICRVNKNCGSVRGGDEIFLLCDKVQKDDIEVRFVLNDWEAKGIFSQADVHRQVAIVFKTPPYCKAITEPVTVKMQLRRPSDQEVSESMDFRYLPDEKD
# T3 sequence 2: T1 sequence
# Chain of RELARELA (p65 homodimer) (Q04206 1-307): as the sequence (Q04206 1-307, chain 1 of 2) above
# Chain of p50p50 homodimer (P19838 7-356): as the sequence (P19838 7-356, chain 2 of 2) above
Sequence,binding signal [1],binding signal [2],binding signal [3],binding signal [4],binding signal [5],binding signal [6],binding signal [7],binding signal [8],binding signal [9]
GGGTGCTCCCT,-0.519 z-score,0.136 z-score,0.0774 z-score,-0.166 z-score,0.115 z-score,-0.21 z-score,-0.168 z-score,-0.0364 z-score,0.178 z-score
AGGATGTTCCC,0.975 z-score,-0.225 z-score,-0.143 z-score,0.237 z-score,0.0834 z-score,-0.426 z-score,-0.342 z-score,0.00777 z-score,-0.0123 z-score
CAAATGGTCCT,-0.0232 z-score,-1.33 z-score,-0.481 z-score,-1.22 z-score,-0.808 z-score,-0.726 z-score,-0.534 z-score,-1.3 z-score,-0.727 z-score
CAGAATTCCCC,3.2 z-score,1.49 z-score,2.61 z-score,2.25 z-score,2.29 z-score,2.26 z-score,2.21 z-score,1.73 z-score,2.61 z-score
AAGGTCCTCCT,-0.719 z-score,-0.992 z-score,-0.49 z-score,-0.86 z-score,-0.773 z-score,-0.932 z-score,-0.687 z-score,-1.16 z-score,-0.643 z-score
GGGTGGCCCCC,-0.733 z-score,0.527 z-score,0.796 z-score,0.639 z-score,0.996 z-score,0.399 z-score,0.74 z-score,0.773 z-score,0.833 z-score
CAAATAGCCCC,0.081 z-score,0.839 z-score,0.425 z-score,0.413 z-score,0.823 z-score,0.524 z-score,0.621 z-score,0.331 z-score,0.543 z-score
CAGATACTCCC,-0.1 z-score,-0.181 z-score,-0.309 z-score,-0.154 z-score,-0.498 z-score,-0.145 z-score,-0.637 z-score,-0.312 z-score,-0.374 z-score
CAAAATATCCC,0.764 z-score,0.4 z-score,0.253 z-score,0.376 z-score,0.346 z-score,0.128 z-score,0.342 z-score,0.0335 z-score,0.411 z-score
GGAATATCCCT,2.04 z-score,0.687 z-score,1.23 z-score,1.41 z-score,1.36 z-score,0.471 z-score,1.04 z-score,0.979 z-score,1.6 z-score
CAGATCGTCCT,-0.0967 z-score,-1.22 z-score,-0.471 z-score,-1 z-score,-0.796 z-score,-0.842 z-score,-0.777 z-score,-1.17 z-score,-0.663 z-score
CGAAAGATCCC,0.0219 z-score,-0.089 z-score,-0.151 z-score,-0.0254 z-score,-0.0507 z-score,0.0265 z-score,-0.282 z-score,-0.258 z-score,-0.147 z-score
CGAATATTCCC,1.87 z-score,0.695 z-score,0.525 z-score,0.873 z-score,0.929 z-score,0.405 z-score,0.536 z-score,0.941 z-score,0.858 z-score
AGAGTGTCCCT,0.267 z-score,0.607 z-score,0.823 z-score,0.527 z-score,0.604 z-score,0.851 z-score,1.25 z-score,0.738 z-score,0.669 z-score
AAATTTGCCCT,0.9 z-score,-0.198 z-score,-0.202 z-score,0.0394 z-score,-0.125 z-score,-0.452 z-score,-0.337 z-score,0.26 z-score,0.00992 z-score
CGGAAAACCCC,3.69 z-score,1.19 z-score,2.57 z-score,2.32 z-score,2.28 z-score,1.23 z-score,2.18 z-score,2.07 z-score,3.23 z-score
GAAAGAATCCT,-0.654 z-score,-1.19 z-score,-0.601 z-score,-1.12 z-score,-0.922 z-score,-0.95 z-score,-0.787 z-score,-1.22 z-score,-0.804 z-score
AAAATCTTCCC,1.32 z-score,0.807 z-score,0.256 z-score,0.764 z-score,0.419 z-score,0.54 z-score,0.162 z-score,1.06 z-score,0.488 z-score
GGGAGTGTCCT,0.931 z-score,-0.152 z-score,0.385 z-score,0.0362 z-score,0.309 z-score,-0.212 z-score,0.00999 z-score,-0.0276 z-score,0.382 z-score
GAGAGACTCCT,-0.455 z-score,-2.14 z-score,-0.793 z-score,-1.01 z-score,-1.21 z-score,-1.19 z-score,-1.24 z-score,-1.58 z-score,-1.02 z-score
GGGTAAGTCCT,1.28 z-score,0.161 z-score,1.41 z-score,0.335 z-score,0.851 z-score,0.207 z-score,0.217 z-score,0.357 z-score,0.997 z-score
GAAAGCTCCCC,-0.0663 z-score,0.67 z-score,0.244 z-score,0.536 z-score,0.231 z-score,0.445 z-score,0.294 z-score,0.317 z-score,0.189 z-score
AAAAAGCCCCC,1.22 z-score,1.3 z-score,2.26 z-score,1.98 z-score,2.06 z-score,2.17 z-score,2.06 z-score,1.43 z-score,2.22 z-score
CGAGTCCCCCT,-0.0442 z-score,1.47 z-score,1.11 z-score,1.66 z-score,1.39 z-score,1.68 z-score,2.08 z-score,1.47 z-score,1.15 z-score
GGAAGTTTCCC,2.98 z-score,0.874 z-score,1.24 z-score,1.47 z-score,1.22 z-score,0.959 z-score,1.03 z-score,1.36 z-score,1.15 z-score
AGAATCCCCCC,1.06 z-score,1.63 z-score,2.16 z-score,2.66 z-score,2.29 z-score,2.64 z-score,2.51 z-score,1.9 z-score,2.21 z-score
GAAGAGCCCCT,-0.596 z-score,1 z-score,0.626 z-score,0.604 z-score,0.773 z-score,0.554 z-score,0.833 z-score,0.202 z-score,0.429 z-score
GGGATTCTCCC,2.28 z-score,0.737 z-score,2.84 z-score,1.59 z-score,2.15 z-score,2.01 z-score,1.67 z-score,1.41 z-score,2 z-score
GAGGGATTCCT,0.218 z-score,0.321 z-score,0.87 z-score,0.254 z-score,0.589 z-score,0.159 z-score,0.491 z-score,0.376 z-score,0.538 z-score
AAGTAGTCCCC,0.275 z-score,1.21 z-score,1 z-score,1.09 z-score,1.01 z-score,1.36 z-score,1.04 z-score,1.07 z-score,0.58 z-score
